According to PubChem BioAssay (NCI):
About 83,000 compounds went through this panel and 20% of them were active in at least one assay; those are over-represented in the sample as a whole.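 Assay: single dose, 48 h. Readout: percent growth (0 = no net growth; negative = cell death). Active: <10.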 Active and inactive are the calls of the source.

Key:
Experiment in all cases: NCI-60 one-dose screen, 48 h (100 = growth as untreated, 0 = no growth, -100 = all killed)
Details in all cases: 10 µM unless noted
NCI-H23 lung = test system: NCI-H23 lung
NCI-H226 lung = test system: NCI-H226 lung
NCI-H322M lung = test system: NCI-H322M lung
HOP-62 NSCLC = test system: HOP-62 NSCLC
NCI-H460 lung = test system: NCI-H460 lung
NCI-H522 lung = test system: NCI-H522 lung
A549/ATCC NSCLC = test system: A549/ATCC NSCLC
786-0 renal = test system: 786-0 renal
COLO 205 colon = test system: COLO 205 colon

Measured: growth

N#Cc1cn(Cc2ccc(Cl)cc2Cl)c(C(=O)c2ccc(Br)cc2)c1N
inactive: NCI-H23 lung 93.8% | NCI-H226 lung 75.6% | NCI-H322M lung 95% | HOP-62 NSCLC 82.6% | NCI-H460 lung 95.9% | NCI-H522 lung 91.2% | A549/ATCC NSCLC 98.2% | 786-0 renal 99.1% | COLO 205 colon 114%

O=C(Cn1cc[n+](CC(=O)c2ccc(-c3ccccc3)cc2)c1)Nc1cccc2cccnc12
inactive: NCI-H23 lung 76.8% | NCI-H226 lung 83.7% | NCI-H322M lung 95.7% | HOP-62 NSCLC 88.4% | NCI-H460 lung 87.8% | NCI-H522 lung 42.3% | A549/ATCC NSCLC 88.1% | 786-0 renal 95.8% | COLO 205 colon 74.2%

NC(N)=Nc1ccc(Oc2cccc(Nc3ccc(Cl)cc3)c2)cn1
active: NCI-H322M lung -3.11% | HOP-62 NSCLC -21.3% | NCI-H460 lung -72.6% | NCI-H522 lung -30.1% | COLO 205 colon -64.4%
inactive: NCI-H23 lung 29.1% | NCI-H226 lung 29.6% | A549/ATCC NSCLC 24.8% | 786-0 renal 35.4%

CC(=O)N1N=C(c2cccc(-n3cccc3)c2)CC1c1cccc(F)c1 (configuration not stated)
inactive: NCI-H23 lung 82.1% | NCI-H226 lung 94.5% | NCI-H322M lung 90.3% | HOP-62 NSCLC 109% | NCI-H460 lung 107% | NCI-H522 lung 94.8% | A549/ATCC NSCLC 95.2% | 786-0 renal 102% | COLO 205 colon 104%

CN1c2ccccc2Sc2cc(C=C(C#N)C#N)ccc21
active: NCI-H226 lung -31.4%
inactive: NCI-H23 lung 89.3% | NCI-H322M lung 97.3% | HOP-62 NSCLC 90.4% | NCI-H460 lung 97.9% | NCI-H522 lung 91.8% | A549/ATCC NSCLC 98% | 786-0 renal 105% | COLO 205 colon 108%

CCOc1ccc(C(=O)Nc2ncc(Cc3ccc(F)cc3)s2)cc1
inactive: NCI-H23 lung 28.4% | NCI-H226 lung 40.1% | NCI-H322M lung 55.3% | HOP-62 NSCLC 33.7% | NCI-H522 lung 10.8% | A549/ATCC NSCLC 33.6% | 786-0 renal 39.3%
active: NCI-H460 lung 7.15% | COLO 205 colon -21.9%

COc1ccc(NCc2cn(-c3ccc(C(=O)O)cc3)nc2-c2cc(C(F)(F)F)cc(C(F)(F)F)c2)cc1
inactive: NCI-H23 lung 104% | NCI-H226 lung 107% | NCI-H322M lung 94% | HOP-62 NSCLC 104% | NCI-H460 lung 93.6% | NCI-H522 lung 94.4% | A549/ATCC NSCLC 87.7% | 786-0 renal 102% | COLO 205 colon 110%

CC[C@@H](CO)Nc1ccc2ncc(C#Cc3cncc(C(=O)Nc4ccc(CN5CCN(C)CC5)c(C(F)(F)F)c4)c3)n2n1
active: NCI-H23 lung -71.5% | NCI-H226 lung -39.4% | NCI-H322M lung -30.1% | HOP-62 NSCLC -71.7% | NCI-H460 lung -88.8% | NCI-H522 lung -76.1% | A549/ATCC NSCLC -35.3% | 786-0 renal -96.8% | COLO 205 colon -87.2%

C#CCn1cccc1CNc1ccc(OC)cc1
active: NCI-H23 lung -88.9% | NCI-H226 lung -50.1% | HOP-62 NSCLC -45.3% | NCI-H460 lung -50.5% | NCI-H522 lung -57.7% | A549/ATCC NSCLC -47.6% | 786-0 renal -69.6% | COLO 205 colon -60.7%
inactive: NCI-H322M lung 47%

CC(C)(C)c1ccc(-c2nnc(-c3nc4ccccc4nc3Cl)o2)cc1
inactive: NCI-H23 lung 90.9% | NCI-H226 lung 86.5% | NCI-H322M lung 92.9% | HOP-62 NSCLC 11.1% | NCI-H460 lung 88.1% | NCI-H522 lung 99.1% | A549/ATCC NSCLC 102% | 786-0 renal 105% | COLO 205 colon 104%

CCOC(=O)c1c(Nc2ccccc2)nn2c(-c3ccccc3)ccnc12
inactive: NCI-H23 lung 86.2% | NCI-H226 lung 85.3% | NCI-H322M lung 94.2% | HOP-62 NSCLC 101% | NCI-H460 lung 97.9% | NCI-H522 lung 87.9% | A549/ATCC NSCLC 92.4% | 786-0 renal 86.6% | COLO 205 colon 99.5%

COc1ccc(/C=C(\C#N)C(=O)N2c3ccccc3Sc3ccc(SC)cc32)cc1F
inactive: NCI-H23 lung 91.4% | NCI-H226 lung 88.8% | NCI-H322M lung 90% | HOP-62 NSCLC 97% | NCI-H460 lung 94.4% | NCI-H522 lung 84.5% | A549/ATCC NSCLC 85.7% | 786-0 renal 84.4% | COLO 205 colon 111%

Cc1occc1-c1nc2s/c(=C/c3ccc(-c4cc(C(F)(F)F)ccc4Cl)o3)c(=O)n2n1
inactive: NCI-H23 lung 104% | NCI-H226 lung 98.1% | NCI-H322M lung 101% | HOP-62 NSCLC 116% | NCI-H460 lung 109% | NCI-H522 lung 98.2% | A549/ATCC NSCLC 102% | 786-0 renal 103% | COLO 205 colon 112%

CCOC(=O)c1c(Nc2ccccc2)nn2c(-c3cccs3)ccnc12
inactive: NCI-H23 lung 92.7% | NCI-H226 lung 89% | NCI-H322M lung 94.4% | HOP-62 NSCLC 93.8% | NCI-H460 lung 92.3% | NCI-H522 lung 82.1% | A549/ATCC NSCLC 95.2% | 786-0 renal 71% | COLO 205 colon 92.7%

NS(=O)(=O)c1ccc(-n2cc(-c3cccc(NC(=O)c4ccc(N5CCOCC5)c(C(F)(F)F)c4)c3)nn2)cc1
inactive: NCI-H23 lung 26.3% | NCI-H226 lung 15.5% | NCI-H322M lung 26% | HOP-62 NSCLC 11.8% | NCI-H460 lung 50.7% | NCI-H522 lung 39.9% | A549/ATCC NSCLC 53.5% | 786-0 renal 33.6% | COLO 205 colon 50.7%

Nc1nc(-c2cccc([N+](=O)[O-])c2)c(N=Nc2cccc([N+](=O)[O-])c2)s1
active: NCI-H23 lung -25.6% | NCI-H460 lung 4.2% | NCI-H522 lung -12% | 786-0 renal -70.4%
inactive: NCI-H226 lung 14.9% | NCI-H322M lung 64.6% | HOP-62 NSCLC 16.5% | A549/ATCC NSCLC 17.5% | COLO 205 colon 106%

COc1cccc2cc(-c3cc4ccccc4[nH]3)/c(=N\NC(=O)c3ccc(Cl)cc3)oc12
inactive: NCI-H23 lung 44.6% | NCI-H226 lung 44% | NCI-H322M lung 41.5% | HOP-62 NSCLC 31.3% | NCI-H460 lung 18.4% | NCI-H522 lung 18.7% | A549/ATCC NSCLC 39.8% | 786-0 renal 48.5% | COLO 205 colon 62.1%

CCNC(=O)N1CCc2cc(OC)c(OCCc3ccc(OC)c(N)c3)cc2C1c1ccc(C)cc1C (configuration not stated)
active: NCI-H460 lung 2.6% | NCI-H522 lung -30.2% | A549/ATCC NSCLC 9.14%
inactive: NCI-H23 lung 20% | NCI-H226 lung 42.9% | NCI-H322M lung 40.7% | HOP-62 NSCLC 26.9% | 786-0 renal 13.3% | COLO 205 colon 13.3%

O=C(Nc1ccc(Br)cc1)Nc1nc2ccc([N+](=O)[O-])cc2s1
active: NCI-H23 lung -21.9% | NCI-H226 lung -3.17% | NCI-H322M lung 8.37% | HOP-62 NSCLC 0.86% | NCI-H460 lung -3.34% | NCI-H522 lung 3.86% | A549/ATCC NSCLC 5.83% | COLO 205 colon -37%
inactive: 786-0 renal 11.2%

O=C1CCCC2=C1C(c1c[nH]c3ccc(Br)cc13)Cc1cc(Br)ccc1N2 (configuration not stated)
inactive: NCI-H23 lung 45.8% | NCI-H226 lung 68.8% | NCI-H322M lung 54.2% | HOP-62 NSCLC 41.2% | NCI-H460 lung 17.3% | NCI-H522 lung 12.8% | A549/ATCC NSCLC 43.7% | 786-0 renal 41.2% | COLO 205 colon 42.5%

Nc1nc(-c2cccc([N+](=O)[O-])c2)c(N=Nc2ccc([N+](=O)[O-])cc2Cl)s1
inactive: NCI-H322M lung 13.8% | HOP-62 NSCLC 21.9% | A549/ATCC NSCLC 15.2%
active: NCI-H23 lung 0.802% | NCI-H226 lung -2.56% | NCI-H460 lung 1.77% | NCI-H522 lung -3.73% | 786-0 renal 3.66% | COLO 205 colon -61.6%

COc1cc2nc(Cl)nc(Nc3cccc(C4=Nc5c(N)nc(N)nc5NC(c5ccc(F)cc5)C4)c3)c2cc1OC (configuration not stated)
inactive: NCI-H23 lung 75.9% | NCI-H226 lung 75.8% | NCI-H322M lung 83.8% | HOP-62 NSCLC 12.2% | NCI-H460 lung 21.7% | NCI-H522 lung 50% | A549/ATCC NSCLC 64.2% | 786-0 renal 62.1% | COLO 205 colon 70.7%

COc1ccc([C@@H]2[C@@H](O)C(=O)N2c2cc(OC)c(OC)c(OC)c2)cc1F
active: NCI-H460 lung 2.68% | NCI-H522 lung -49.6% | COLO 205 colon -79.8%
inactive: NCI-H23 lung 15.9% | NCI-H226 lung 36.9% | NCI-H322M lung 52.4% | HOP-62 NSCLC 28.3% | A549/ATCC NSCLC 20.2% | 786-0 renal 10%

Cc1nn(-c2ccccc2)c2ncnc(N/N=C/c3ccccc3O)c12
active: NCI-H460 lung 6.19%
inactive: NCI-H23 lung 14.3% | NCI-H226 lung 14.8% | NCI-H322M lung 14.1% | HOP-62 NSCLC 10.2% | NCI-H522 lung 23.1% | A549/ATCC NSCLC 11.7% | 786-0 renal 11% | COLO 205 colon 10.5%

c1n[nH]cc1-c1nc2ccc3[nH]ncc3c2c2c1CCCC2
active: NCI-H460 lung 9.2% | NCI-H522 lung 2.99% | COLO 205 colon 8.98%
inactive: NCI-H23 lung 19% | NCI-H226 lung 29.1% | NCI-H322M lung 31.1% | HOP-62 NSCLC 14.7% | A549/ATCC NSCLC 15.7% | 786-0 renal 16.9%

O=C(CSc1nc2ccccc2c(=O)n1-c1ccccc1)Nc1cccc(C(=O)/C=C/c2ccccc2)c1
inactive: NCI-H23 lung 102% | NCI-H226 lung 83.1% | NCI-H322M lung 102% | HOP-62 NSCLC 99% | NCI-H460 lung 91.6% | NCI-H522 lung 92% | A549/ATCC NSCLC 80.1% | 786-0 renal 98.5% | COLO 205 colon 106%

N/C(=N\C(N)=N\c1nc2ccccc2s1)c1ccncc1Cl
inactive: NCI-H23 lung 33.9% | NCI-H226 lung 67.8% | NCI-H322M lung 80.6% | HOP-62 NSCLC 51.6% | NCI-H460 lung 23.4% | NCI-H522 lung 18.4% | A549/ATCC NSCLC 71% | 786-0 renal 42.7% | COLO 205 colon 50.4%

CN1CCN(c2nc(-c3csc(-c4ccccc4)n3)cc3ccccc23)CC1
inactive: NCI-H23 lung 66.7% | NCI-H226 lung 97.7% | NCI-H322M lung 72.9% | HOP-62 NSCLC 70.2% | NCI-H522 lung 37.1% | A549/ATCC NSCLC 53.8% | 786-0 renal 46.4%
active: NCI-H460 lung -26.1% | COLO 205 colon -84.4%
